Source: PubChem BioAssay
The list is not random: actives were taken first. Their share in the collection is about 6.7%.
Pf Dd2 inh = inhibitors of Plasmodium falciparum Dd2 growth; activity change, % at 10 µM; P. falciparum Dd2 growth, SYBR Green, 72 h; hits give low values; AID 1159554; 94,000 compounds, 2.3% hits; in the data active = activity change below about -80%; inconclusive = no clear call, values can overlap the other calls
C diff growth = C. difficile growth inhibition. Clostridium difficile clinical isolate growth, OD600, 24 h; hits give low values. growth activity, negative = inhibition, % at 16 µg/mL (by protocol). 86,000 compounds, 0.25% hits. AID 1259249;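 active = mean growth activity at or below -80% and every replicate also at or below -80%; inconclusive = mean at or below -80% but some replicate above -80%; inactive = mean growth activity above -80%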;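 also: 0% = DMSO wells and -100% = levofloxacin 16 µg/mL wells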
T cruzi growth-1 = inhibitors of T. cruzi proliferation. 77,000 compounds, 5.9% hits. inhibition, % at 8.34 µM. T. cruzi beta-gal in NIH3T3, GalScreen luminescence, 90 h;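 active = mean inhibition above about 93%, with at least 55% of replicates each passing it, limit read from the data, passing the limit was not always enough; inconclusive = only one of those two conditions holds; inactive = neither condition holds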
T cruzi growth-2 = blocks T. cruzi growth in NIH3T3 host cells. shares compounds with T cruzi growth-1. 5,600 compounds, 72% hits. AID 651739. T. cruzi beta-gal in NIH3T3, GalScreen luminescence, 90 h. inhibition, % at 8.35 µM;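 active = mean replicate inhibition above about 95% and at least 55% of replicates individually reaching it, limit read from the data; inconclusive = only one of the two criteria is met; inactive = neither criterion is met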
T cruzi growth-3 = blocks T. cruzi growth in NIH3T3 host cells; inhibition, % at 2.09 µM; T. cruzi beta-gal in NIH3T3, GalScreen luminescence, 90 h; AID 651740; 5,600 compounds, 21% hits; shares compounds with T cruzi growth-1;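 active = mean inhibition above about 95%, with at least 55% of replicates also reaching it, limit read from the data; inconclusive = meets just one of the two conditions; inactive = meets neither condition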;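 also: plate controls were neutral control median for no effect and positive control median for full effect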
3T3 cytotox = NIH/3T3 (mouse) viability loss; 5,600 compounds, 14% hits; shares compounds with T cruzi growth-1; cytotoxicity (signal decrease), % at 8.35 µM; NIH/3T3 viability, CellTiter-Glo ATP luminescence, 90 h;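 active = mean signal decrease across replicates above about 35% based on untreated-well scatter, with enough replicates individually passing, limit read from the data; inconclusive = no rule stated though some were filed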;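 also: 0% = median of neutral control wells and 100% = median of positive control wells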
3T3 cytotox 2 = cytotoxicity in mouse NIH/3T3 fibroblasts | shares compounds with T cruzi growth-1 | NIH/3T3 viability, CellTiter-Glo ATP luminescence, 90 h | inhibition, % at 24.9 µM | 5,600 compounds, 56% hits | AID 651744;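 active = mean loss of cell viability signal at or above a set limit, and enough replicates individually reaching it; inconclusive = meets only the mean limit or only the replicate share; inactive = meets neither condition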;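 also: 0% = median of neutral control wells and 100% = median of positive control wells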
* = called active by the depositor; ! = not confirmed by another sample.

`COc1ccc2c3c(n(C)c2c1)[C@H](CO)N(C(=O)C1CCCC1)CC31CCN(C(=O)Nc2cccc(F)c2)CC1` gave Pf Dd2 inh -56 and C diff growth 5.
Cc1noc(C)c1NC(=O)Nc1ccc2c(c1)C(=O)N([C@@H](C)CO)C[C@H](C)[C@H](CN(C)C(=O)Nc1ccc3c(c1)OCO3)O2 was read as Pf Dd2 inh -7, C diff growth -3 and T cruzi growth-1 5.
CN(C)CC(=O)N1CCCCN2[C@H](CO)[C@@H](c3ccc(-c4cncnc4)cc3)[C@H]2C1 was read as Pf Dd2 inh 23, C diff growth -1 and T cruzi growth-1 -18.
For COc1ccccc1NC(=O)N1CCCCN2[C@H](C1)[C@H](c1ccc(-c3cccc(C)c3)cc1)[C@@H]2CO the results were Pf Dd2 inh -6, C diff growth 29 and T cruzi growth-1 92.
For C/C=C/c1ccc([C@H]2[C@H](CO)N3CCCCN(C(=O)Nc4ccc(F)cc4)C[C@@H]23)cc1 the results were Pf Dd2 inh -4, C diff growth 44 and T cruzi growth-1 90.
Screening COc1ccccc1NC(=O)N[C@@H]1CC[C@H](CCNC(=O)Cc2ccccn2)O[C@H]1CO returned Pf Dd2 inh -13 and C diff growth 3.
`CCC(=O)N1CCCCN2[C@H](CO)[C@H](c3ccc(C#Cc4cccnc4)cc3)[C@H]2C1` gave Pf Dd2 inh 11, C diff growth -1, T cruzi growth-1 101*, T cruzi growth-2 100*, T cruzi growth-3 39, 3T3 cytotox 4 and 3T3 cytotox 2 -11.
Screening CO[C@@H]1CN(C)C(=O)c2ccc(NS(=O)(=O)c3ccc(Oc4ccccc4)cc3)cc2OC[C@@H](C)NC[C@@H]1C returned Pf Dd2 inh 3 and T cruzi growth-1 -43.
`COc1ccc(C#Cc2ccc([C@H]3[C@H](CO)N4CCCCN(C(=O)Nc5ccc(F)cc5)C[C@@H]34)cc2)cc1` gave Pf Dd2 inh -55, C diff growth 4 and T cruzi growth-1 63.
Screening C[C@H](CO)N1C[C@H](C)[C@H](CN(C)Cc2ccccc2F)Oc2ncc(/C=C/c3ccccc3)cc2C1=O returned Pf Dd2 inh -39, C diff growth 25, T cruzi growth-1 95*, T cruzi growth-2 107*, T cruzi growth-3 77, 3T3 cytotox 17 and 3T3 cytotox 2 60*.
`CC(C)CC#Cc1ccc([C@@H]2[C@@H](CO)N3CCCCN(S(=O)(=O)c4ccc(F)cc4)C[C@H]23)cc1` gave Pf Dd2 inh -67, C diff growth 18 and T cruzi growth-1 55.
C[C@@H]1CN([C@@H](C)CO)C(=O)c2ccccc2-c2ccccc2CO[C@@H]1CN(C)S(=O)(=O)c1ccc(F)cc1 was read as Pf Dd2 inh 19 and T cruzi growth-1 16.
C[C@@H]1CCCCO[C@@H](CN(C)Cc2ccccc2)[C@H](C)CN([C@H](C)CO)C(=O)c2cc(NC(=O)c3ccncc3)ccc2O1 was read as Pf Dd2 inh -41, T cruzi growth-1 inconclusive, T cruzi growth-2 61, T cruzi growth-3 38, 3T3 cytotox -8 and 3T3 cytotox 2 -7.
`CN(C)CC#Cc1ccc([C@@H]2[C@H]3CN(C(=O)Nc4cc(F)ccc4F)CCCCN3[C@H]2CO)cc1` gave Pf Dd2 inh 7, C diff growth 6, T cruzi growth-1 117*, T cruzi growth-2 43, T cruzi growth-3 -30, 3T3 cytotox inconclusive and 3T3 cytotox 2 103*.
C[C@H]1CN([C@@H](C)CO)C(=O)c2cc(/C=C/c3ccccc3)cnc2O[C@H]1CN(C)S(=O)(=O)c1ccccc1F was read as Pf Dd2 inh -41, C diff growth -4 and T cruzi growth-1 41.
For CN1c2ccc(C#Cc3cccnc3)cc2[C@@H]2[C@@H](CCN2S(=O)(=O)c2ccc(F)cc2)[C@H]1CO the results were Pf Dd2 inh -70, C diff growth -6 and T cruzi growth-1 85.
Screening C[C@H]1CN([C@@H](C)CO)S(=O)(=O)c2ccc(C#Cc3ccccc3)cc2O[C@@H]1CN(C)C returned Pf Dd2 inh -51, C diff growth 5, T cruzi growth-1 102*, T cruzi growth-2 105*, T cruzi growth-3 41, 3T3 cytotox 5 and 3T3 cytotox 2 103*.
For COCC(=O)Nc1ccc2c(c1)OC[C@@H](C)N(C(=O)Cc1cccnc1)C[C@@H](C)[C@H](OC)CN(C)C2=O the results were Pf Dd2 inh 20 and T cruzi growth-1 37.
Screening Cc1ccc(S(=O)(=O)N(C)C[C@H]2Oc3ccc(NC(=O)CCN4CCOCC4)cc3C(=O)N([C@@H](C)CO)C[C@H]2C)cc1 returned Pf Dd2 inh 12, C diff growth -7 and T cruzi growth-1 25.
Screening COc1ccccc1NC(=O)N[C@H]1CC[C@@H](CCn2cc(-c3ccccc3OC)nn2)O[C@H]1CO returned Pf Dd2 inh -3, C diff growth 5, T cruzi growth-1 113*, T cruzi growth-2 69, T cruzi growth-3 41, 3T3 cytotox -13 and 3T3 cytotox 2 9.
Screening OC[C@@H]1[C@H](c2ccc(-c3cccnc3)cc2)[C@H]2CN(Cc3ccccn3)CCCCN12 returned Pf Dd2 inh -16, C diff growth -5, T cruzi growth-1 109*, T cruzi growth-2 97*, T cruzi growth-3 75, 3T3 cytotox 4 and 3T3 cytotox 2 6.
Screening C[C@@H]1CN([C@H](C)CO)C(=O)c2cc(NC(=O)Nc3cccc4ccccc34)ccc2O[C@@H]1CN(C)S(=O)(=O)c1ccc(Cl)cc1 returned Pf Dd2 inh 16, C diff growth -2, T cruzi growth-1 98*, T cruzi growth-2 107*, T cruzi growth-3 59, 3T3 cytotox 10 and 3T3 cytotox 2 49*.
For COc1ccc(S(=O)(=O)N2CCCCN3[C@H](CO)[C@H](c4ccc(C#CCC(C)C)cc4)[C@@H]3C2)cc1 the results were Pf Dd2 inh -18, C diff growth 9, T cruzi growth-1 inconclusive, T cruzi growth-2 87, T cruzi growth-3 inconclusive, 3T3 cytotox 41* and 3T3 cytotox 2 67*.
CO[C@@H]1CN(C)C(=O)c2cc(NC(=O)c3ccc(F)cc3)ccc2OC[C@@H](C)NC[C@@H]1C was read as Pf Dd2 inh 10, C diff growth -5 and T cruzi growth-1 -3.
Screening N#Cc1ccc(-c2ccc([C@H]3[C@@H](CO)N4CCCCN(C(=O)Nc5ccc(F)cc5)C[C@@H]34)cc2)cc1 returned Pf Dd2 inh -7, C diff growth 6, T cruzi growth-1 100*, T cruzi growth-2 112*, T cruzi growth-3 63, 3T3 cytotox -8 and 3T3 cytotox 2 15.
